Source: PubChem BioAssay (several laboratories)
BJeLR lethal – kills HRASV12-expressing BJeLR cells; BJeLR (HRASV12) viability, CellTiter-Glo ATP luminescence, 48 h; inhibition, % (no concentration beside the values); 0.17% of 300,000 active; AID 1554; in the data active = inhibition above about 50%; inconclusive = no clear call, values can overlap the other calls
Yp Topo-I inh – Y. pestis Topo-I inhibition via cleavage products | Y. pestis Topo-I cleavage product accumulation, plate reader | activity, % at 10 µM | 0.064% of 360,000 active; in the data active = activity above about 50%, passing the limit was not always enough; inconclusive = no clear call, values can overlap the other calls
PfHsp40 yeast – compounds rescuing yeast from Plasmodium falciparum HSP40 toxicity. S. cerevisiae expressing PfHsp40, growth rescue, ATP luminescence. growth rescue, % at 12.5 µM. 0.68% of 340,000 active; in the data active = growth rescue above about 28%, passing the limit was not always enough; inconclusive = no clear call, values can overlap the other calls;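 also: yeast W303a lacking pdr1 and pdr3 grown in galactose medium; growth measured after three days at 30 °C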
PrPC surface inh – inhibitors of human cell surface prion protein PrPC | 0.43% of 370,000 active | TR-FRET read-out | inhibition, % at 13.8 µM | P04156; in the data active = inhibition above about 24%; also: 0% = median of the test wells and 100% = reference compound wells
CCHF vOTU inh – blocks the CCHF virus ovarian tumor domain protease. CCHFV vOTU protease, Pep-AMC fluorescence. inhibition, % at 11.5 µM. AID 651958. 0.55% of 370,000 active; in the data active = inhibition above about 30%; also: 0% = vehicle wells with enzyme and 100% = no enzyme wells
PrP 5UTR inh – inhibition of PrP 5' UTR reporter expression; AID 488862; cell-based PrP 5' UTR mRNA reporter, plate reader; inhibition, % (test concentration not listed); 0.35% of 340,000 active; in the data active = inhibition above about 52%; also: 0 = median of the neutral control wells
* marks the source's active call; other numbers are inactive results; ? = inconclusive; · = no result given. An excerpt weighted towards active compounds, which were near 2% of everything screened.

SMILES | BJeLR lethal | Yp Topo-I inh | PfHsp40 yeast | PrPC surface inh | CCHF vOTU inh | PrP 5UTR inh
CC(C)c1ccc(NC(=S)Nc2ccc(OC(F)(F)F)cc2)cc1 | 5 | -13 | -2 | -2 | -6 | 4
O=C(C1=C(O)C(=O)N(CCN2CCOCC2)C1c1cccc(O)c1)c1cc2ccccc2o1 (stereo not drawn) | 6 | 10 | 0 | 1 | 3 | -15
CCN1/C(=C/c2sc(-c3ccccc3C)c[n+]2C)Sc2ccccc21 | 17 | 12 | 312* | 14 | -10 | -5
O=C(O)Cc1ccc(N2N=C(c3ccccc3)CC2=O)cc1 | · | · | · | -1 | 26 | ·
O=C(CSc1ccc2ccccc2n1)NC1CC1 | · | 0 | 0 | 5 | 4 | -6
O=C(NCc1ccccc1)OC1CC2CC1[C@H]1CCCCN1C2 (stereo partly drawn) | · | · | · | -7 | 4 | ·
CCn1c2ccccc2c2cc(NC(=O)COC(=O)c3cc(F)ccc3F)ccc21 | · | · | · | 1 | 1 | ·
COC(=O)c1[nH]c2cccc(OC)c2c1NC(=O)CN1CCOCC1 | -2 | 10 | 52* | 2 | -15 | -17
COc1cccc(N(C(=O)c2snc(C(N)=O)c2N)C(C(=O)NCC2CCCO2)c2cccs2)c1 (stereo not drawn) | -10 | 21 | 1 | -13 | -2 | -11
COc1ccc(NC(=O)N(C)C[C@H]2OCc3cnnn3CCCC(=O)N([C@H](C)CO)C[C@@H]2C)c(OC)c1 | · | · | · | 4 | 27 | ·
CCOC(=O)c1ccc(N2Cc3ccccc3C2=NC(=O)c2cccc([N+](=O)[O-])c2)cc1 | -9 | -2 | 1 | -3 | -1 | -100
COc1ccc(OC)c(NC(=O)Nc2c(O)ccc3ccccc23)c1 | 5 | -13 | 0 | -3 | -12 | -27
O=C(CCl)Nc1ccc(C(=O)NCC2COc3ccccc3O2)cc1 (stereo not drawn) | · | · | · | -3 | 2 | ·
Cc1[nH]nc(C(=O)NN=Cc2ccccc2Cl)c1N=NN(C)C | · | 2 | 41* | 0 | -8 | -30
COc1ccc(C(=O)NC(=S)NNC(=O)c2ccccc2C)cc1 | 0 | 3 | 105* | -3 | -5 | -17
CCCCN1CC(COCc2ccccc2)Oc2cccc(F)c2S1(=O)=O (stereo not drawn) | · | 59* | 3 | 16 | 19 | -20
Cc1ccc(-c2c(C(=O)NCC(C)C)oc(=O)c3ccccc23)cc1 | · | · | · | 0 | 6 | ·
CCc1cccc(OCC(=O)Nc2c[nH]c(=O)[nH]c2=O)c1 | -5 | 10 | 1 | 0 | 1 | -17
Fc1ccc(Cn2ccc(-c3cnc(-c4ccccc4)s3)n2)cc1 | 3 | 28 | 58* | -7 | -30 | -27
O=C(Nc1ccc(N2CCN(C(=O)c3ccccc3)CC2)cc1)c1ccc(Br)o1 | -14 | 26 | 0 | 14 | 9 | -12
CCOC(=O)C1=C(Cc2ccc(F)cc2)C(=O)c2ccccc2C1=O | -12 | 20 | -1 | -5 | 71* | -6
Cc1ccc(NC(=O)OC2CC3CC2[C@H]2CCCCN2C3)cc1 (stereo partly drawn) | · | · | · | -3 | -3 | ·
CCCCNC(=O)C[C@H]1C[C@@]2(C(=O)OC)C(=C[C@H](COCc3ccccc3)O[C@@H]2C)N(Cc2ccccc2)C1=O | · | · | · | -5 | -2 | ·
Oc1c(C(Nc2nccs2)c2ccc(C(F)(F)F)cc2)ccc2cccnc12 (stereo not drawn) | 23 | 0 | 84* | 17 | 1 | 25
COC(=O)[C@]1(C#N)CC(=O)N(C(C)C)[C@@H]1c1ccccc1 | · | · | · | 4 | 3 | ·
SMILES | BJeLR lethal | Yp Topo-I inh | PfHsp40 yeast | PrPC surface inh | CCHF vOTU inh | PrP 5UTR inh
CCn1nnc(-c2ccccc2NC(=O)c2ccc(-n3cnnn3)cc2)n1 | -6 | 7 | 71* | 5 | 9 | -11
O=C(N/N=C\c1c(O)ccc2ccccc12)c1ccc(S(=O)(=O)N2CCCCC2)cc1 | 77* | 5 | 0 | -5 | 1 | 53
CN(C)c1ccc(Cc2cc3c(O)ccc(O)c3cc(Cc3ccc(N(C)C)cc3)c2=O)cc1 | · | -15 | -1 | -7 | 34* | -7
O=C(c1nnsc1S(=O)c1ccc(Cl)cc1)N1CCOCC1 (stereo not drawn) | -4 | 0 | 143* | 10 | 4 | 2
C=C1C(=O)O[C@H]2[C@H]1[C@H](OC(=O)CC(=O)O[C@@H]1C[C@@H](C)[C@@H]3C=CC(=O)[C@@]3(C)[C@H]3OC(=O)C(=C)[C@H]13)C[C@@H](C)[C@H]1C=CC(=O)[C@]12C | 0 | 13 | 0 | 16 | -6 | -3
COC(=O)[C@]12C[C@H](CC(=O)NCc3ccc(OC)c(OC)c3)C(=O)N(CCC3=CCCCC3)C1=C[C@H](C(C)(C)C)O[C@@H]2C | · | · | · | 6 | 15 | ·
CN1CCN(Cc2nc3c(c(=O)n(C)c(=O)n3C)n2CCCc2ccccc2)CC1 | -1 | -3 | 0 | -4 | -8 | -23
O=C(Nc1ccc(F)cc1)OCc1cn(Cc2ccccc2Cl)nn1 | · | · | · | 1 | -3 | ·
COC(=O)[C@]12C[C@H](CC(=O)NCc3cccc4ccccc34)C(=O)N(Cc3ccc4c(c3)OCO4)C1=C[C@H](C(C)C)O[C@@H]2C1CC1 | · | · | · | 0 | 15 | ·
CC1CCN(c2ccc(-c3cccs3)nn2)CC1 | 18 | 13 | -6 | -1 | 15 | 80*
COc1ccccc1-c1nnc2sc(-c3ccc(N(C)C)cc3)nn12 | 53* | -1 | 0 | 9 | -3 | 21
O=c1cc(N2CCN(c3cccc(Cl)c3Cl)CC2)[nH]c(=O)n1C1CCCCC1 | · | · | · | -3 | · | ·
C=CCC[C@@H](Cc1ccc(F)cc1)C(=O)OC[C@@H](Cc1c[nH]c2ccccc12)NC(=O)[C@@H](CC=C)CC(=O)NCCO | · | 22 | 40* | -1 | 23 | -33
S=C1SCN(Cc2cccnc2)CN1Cc1cccnc1 | 46 | -2 | 309* | -5 | -8 | -8
CC(C)CN(CC(C)C)C(=O)c1ccc2c(c1)NC(=O)C(C)(C)O2 | · | · | · | -3 | 4 | ·
O=C(O)COCC(=O)N1CCN(c2cc(C(F)(F)F)nc3ccccc23)CC1 | 1 | 3 | -1 | 4 | -7 | -34
O=C(NCCCSc1ccccc1)c1cc(Br)ccc1O | -6 | -6 | 196* | 1 | 11 | -29
c1ccc(-c2ccccc2-c2nc(-c3ccncc3)no2)cc1 | 0 | 20 | 32* | -7 | 14 | 7
Nc1[nH]c2cc(C(F)(F)F)ccc2c1C(=O)N1CCN(CCc2ccccc2)CC1 | · | · | · | -8 | 11 | ·
CN(C)CCCOC(=O)C1c2ccccc2Oc2ccccc21 | -2 | -5 | 44* | -10 | 6 | -14
O=C(Cc1ccsc1)NNC(=O)c1ccccc1O | 13 | 1 | 171* | -2 | -3 | -5
COc1ccc(OCc2nn3c(-c4ccccc4)nnc3s2)cc1 | · | · | · | 2 | 9 | ·
C=C(C)COc1ccc(-c2[nH]ncc2-c2ccccc2)c(O)c1 | 4 | 3 | 519* | -4 | 10 | -19
CN1CCN(C(=O)c2cc(COc3ccc(F)cc3Cl)on2)CC1c1ccccc1 (stereo not drawn) | 1 | 15 | 139* | 2 | 0 | -14
CCc1ccc(Nc2c([N+](=O)[O-])c(=O)oc3ccccc23)cc1 | 5 | 1 | 116* | 0 | 3 | -39
CN(C)c1ccc(/C=C/c2nc3ccccc3c(=O)[nH]2)cc1 | 19 | 2 | 0 | 4 | -13 | 60*
